Screening data from PubChem BioAssay.
Most compounds without a hit are left out; they make up all but 3.9% or so of the library.
BoNT-F LC inh = BoNT F light chain protease inhibition; Multiplex microsphere protease cleavage assay, flow cytometry; inhibition, % at 10 µM; 360,000 tested, 0.22% active; AID 588497; in the data active = inhibition above about 35%, passing the limit was not always enough; inconclusive = no clear call, values can overlap the other calls; also: plate controls were buffer without enzyme for full effect and enzyme alone for no effect
BoNT-A LC inh2 = blocks Botulinum neurotoxin A light chain protease | multiplex microsphere protease substrate cleavage, flow cytometry | inhibition, % at 10 µM | 360,000 tested, 0.17% active; also: plate controls were buffer without enzyme for full effect and enzyme alone for no effect
Bead autofluor = compound fluorescence in toxin protease inhibitor counterscreen; compound autofluorescence counterscreen, microsphere flow cytometry; active compounds read high; fluorescence intensity (concentration not given with the values); 360,000 tested, 3.1% active; in the data active = fluorescence intensity above about 16000; inconclusive = no clear call, values can overlap the other calls
CCHF vOTU inh = blocks the CCHF virus ovarian tumor domain protease; CCHFV vOTU protease, Pep-AMC fluorescence; inhibition, % at 11.5 µM; 370,000 tested, 0.55% active; AID 651958; in the data active = inhibition above about 30%; also: 0% = vehicle wells with enzyme and 100% = no enzyme wells
SARS 3CLpro inh = SARS-CoV 3CLpro protease inhibition. recombinant SARS-CoV 3CLpro, quenched FRET peptide cleavage. 290,000 tested, 0.14% active. inhibition, % at 6 µM; in the data active = inhibition above about 12%
Anthrax LF prot = anthrax lethal factor protease inhibition; multiplex microsphere protease cleavage assay, LF; P15917; 360,000 tested, 0.12% active; inhibition, % at 10 µM; also: plate controls were buffer without enzyme for full effect and enzyme alone for no effect
Numbers without * were called inactive; ? = inconclusive; · = not tested or not shown. Rule as the data show it, unless noted: active = inhibition above about 30%; inconclusive = no clear call, values can overlap the other calls; inactive = below that.

SMILES	BoNT-F LC inh	BoNT-A LC inh2	Bead autofluor	CCHF vOTU inh	SARS 3CLpro inh	Anthrax LF prot
COC(=O)C1CN(Cc2ccc(OC)cc2)CCS(=O)(=O)N1Cc1cn(Cc2ccccc2)nn1 (centres undefined)	·	·	·	-8.1	·	·
CCOc1ccccc1NC(=O)NNC(=O)CCn1nc(C)c([N+](=O)[O-])c1C	·	·	·	-4.2	·	·
N#Cc1ccc(NC(=O)N2CCC(c3nc4c(nnn4Cc4cccc(Cl)c4)c(=O)[nH]3)CC2)cc1	-3.6	-0.2	20736*	-1.2	5.3	-0.8
Cc1ccc(-c2cc(-c3nnc4sc(COc5ccccc5)nn34)[nH]n2)cc1	·	·	·	5.7	·	·
COc1ccc(-c2cc(-c3nnc(SCC(=O)Nc4nccs4)n3N)[nH]n2)cc1	·	·	·	2.7	·	·
CCC1CCCCN1C(=O)N[C@@H](Cc1ccccc1)C(=O)O (some centres undefined)	-2.7	0.2	23663*	-6.4	-0.8	-0.1
c1ccc2oc(NC3=NCN(C4CCCCC4)CN3)nc2c1	·	·	·	1.1	1.8	·
COC(=O)C1=C(C)N(Cc2ccccc2C(F)(F)F)C(=NCc2ccc3c(c2)OCO3)NC1c1cccc(C(F)(F)F)c1 (centres undefined)	·	·	·	20.7	·	·
CC1(C)CC(=O)C2=C(C1)N(c1ccc(F)cc1)C(N)=C(C#N)C2c1cccs1 (centres undefined)	-1.2	-1.1	3313	2.7	4.8	-2.0
O=c1c2cc(N3CCOCC3)ccc2[nH]c(=S)n1CC1CCCO1 (centres undefined)	-10.3	-8.8	22212*	1.0	-0.4	-4.2
COC(=O)c1ccc(Cl)c(NC(=O)CN(c2ccc3c(c2)OCO3)S(C)(=O)=O)c1	6.7	4.4	20796*	-4.2	0.7	-10.8
CCCC[C@H]1C2CC(OC(=O)Nc3ccc(C)cc3)C(C2)[C@H]2CCCCN21 (some centres undefined)	·	·	·	12.2	·	·
COC(=O)c1cc(-c2cccc(C#N)c2)c(=O)n2c1CCC2	·	·	·	-0.4	·	·
CCOC(=O)Cc1cc(=O)[nH]c(/N=C(\N)Nc2ccc(C)cc2C)n1	-0.6	-0.3	23280*	-4.3	0.0	1.0
Cc1nc(NC(=O)COC(=O)C2CC2C)c(Cl)cc1Cl (centres undefined)	-6.8	-0.4	3657	-5.0	·	0.8
N#Cc1ccc2ccn(CC(=O)NC3CCCCCC3)c2c1	0.3	-0.7	21036*	-6.8	-1.0	-1.1
CC(=O)c1cc(-c2ccc3c(c2)OCO3)c(=O)n2c1CCC2	·	·	·	1.7	·	·
COC(=O)[C@H](C(C)C)N(CCCc1cn(CC2CCCCC2)nn1)S(=O)(=O)c1ccccc1Br	·	·	·	11.7	·	·
Cc1ccc(NC2=NC(c3ccccc3)n3c(nc(C)cc3=O)N2)c(C)c1 (centres undefined)	-1.3	0.3	22223*	3.1	0.2	-2.4
Cn1sc(NC(=O)c2ccccc2Cl)nc1=O	-4.8	-4.1	24069*	-2.5	-5.7	-10.2
CC(C)(C)OC(=O)/C=C/[C@@H](CCCCl)Sc1ccc(C(C)(C)C)cc1	·	·	·	2.5	·	·
O=C(Nc1ccc(Cl)cc1)c1csc(-c2ccncc2)n1	1.7	-0.6	3893	-8.3	3.2	-0.6
Cc1ccc(-n2c(SCC(=O)c3ccc4c(c3)OCO4)nc3ccccc3c2=O)cc1	·	·	·	6.6	·	·
COc1ccc(OC)c(N/C(C)=C/C(=O)c2ccc(C)o2)c1	-7.4	?	20443*	-1.2	-3.6	-1.2
c1ccc(-c2nnc3n2CCCC3)cc1	3.6	1.9	22320*	0.7	-1.5	-0.2
SMILES	BoNT-F LC inh	BoNT-A LC inh2	Bead autofluor	CCHF vOTU inh	SARS 3CLpro inh	Anthrax LF prot
C[C@@H]1ON(C)[C@H]2C[C@H]3c4[nH]c5c(-c6ccccc6)cccc5c4CCN3C[C@@H]12	·	·	·	7.5	·	·
O=C1[C@H]2C[C@@]3(n4ccc5ccccc54)c4ccccc4N(S(=O)(=O)c4ccccc4)[C@H]3N2C(=O)CN1Cc1ccccc1	·	·	·	15.7	·	·
O=C(COc1ccc(Cl)cc1Cl)NCc1ccncc1	0.3	0.8	19178*	5.2	2.4	0.5
CCOC(=O)C(Oc1ccc2c(-c3ccc(OC)cc3)cc(=O)oc2c1C)c1ccccc1 (centres undefined)	-4.1	?	22308*	1.5	0.8	-1.5
CCN1CCCc2cc(CN(CCN3CCOCC3)C(=O)Nc3ccc(C)c(C)c3)ccc21	-9.3	-1.8	20262*	3.3	3.6	-2.3
O=C1NN(c2ccccc2)C(=O)/C1=C\c1ccccc1OCC(=O)N1CCOCC1	3.7	4.8	21121*	7.2	6.2	-16.7
COc1ccc(-c2ccc(SCC(=O)N3CCOCC3)nn2)cc1	6.1	1.3	22594*	-4.4	2.8	-2.9
CCNC(=S)NNC(=O)c1cccn(Cc2ccc(Cl)cc2)c1=O	-2.3	1.1	22835*	11.7	-3.5	-0.1
N#C/C(=C/c1ccc(Sc2nc3ccccc3[nH]2)o1)c1ccccc1F	-4.2	?	16534*	-6.7	8.0	-2.2
COc1ccc(C2=Nn3c(nnc3-c3ccccn3)SC2)cc1OC	-1.0	?	22882*	8.6	1.0	-0.9
O=C(Nc1ccccc1)C(Cc1cccs1)c1nn[nH]n1 (centres undefined)	-13.7	-1.0	8683	-14.1	0.0	-8.1
COC(=O)C1=C(C)N(Cc2ccc(C(F)(F)F)cc2)C(=NCc2ccc3c(c2)OCO3)NC1c1cccc(Cl)c1 (centres undefined)	·	·	·	18.7	·	·
C=CC[C@]12C[C@@]3(O[C@H](C4CCCCC4)N=C3C[C@H](c3ccc(OC)cc3)[C@H]1C)N(Cc1ccncc1)C2=O	·	·	·	11.6	·	·
Clc1ccc(-n2c(SCc3cccc4ccccc34)nnc2-c2cccnc2)cc1	·	·	·	5.6	·	·
CSc1nnc(-c2nnc(SC)n2-c2ccccc2)n1-c1ccccc1	0.0	0.0	16237*	-1.9	2.1	-1.2
O=S1(=O)N=C(Oc2ccccc2)c2ccccc21	-0.5	0.8	23213*	-8.4	0.4	-0.5
CCOc1ccc(/C=N/n2cnnc2)cc1	-3.0	?	17072*	8.0	-1.9	3.0
O=C(OCCCN=C1NS(=O)(=O)c2ccccc21)c1ccc(F)cc1	0.7	-0.4	11704	4.3	0.3	-2.4
COC(=O)C1CN(Cc2cn(CCOC(C)=O)nn2)CCS(=O)(=O)N1Cc1ccc(C)cc1 (centres undefined)	·	·	·	-1.3	·	·
COC(=O)[C@]12C[C@H](CC(=O)N3CCN(C(=O)c4ccco4)CC3)C(=O)N(Cc3ccc4c(c3)OCO4)C1=C[C@H](C(C)C)O[C@@H]2C1CC1	·	·	·	-1.6	·	·
CC(C)(C)OC(=O)NCc1ccccc1/C=C/S(=O)(=O)NCCc1ccccc1	·	·	·	10.5	·	·
COc1ccc(CC(=O)Nc2c3c(nn2-c2ccccc2C)CS(=O)C3)cc1 (centres undefined)	-0.5	-0.1	20787*	-3.5	0.0	-0.3
COP(=O)(O)C[C@@H]1CCc2cc(C)cc([C@H](CC(C)C)NC(=O)OCc3ccccc3)c2O1	·	·	·	15.8	·	·
COC(=O)[C@@H](NC(=O)Nc1cccc(OC)c1)C(C)C	5.0	5.2	21593*	2.8	4.4	-8.0
Cc1cc(C(=O)Nc2c(C)n(C)n(-c3ccccc3)c2=O)c2ccccc2n1	15.0	-0.3	3985	1.3	2.1	4.6
Clc1ccccc1N1CCN(Cc2ccc3c(c2)OCO3)CC1	32.3	2.1	3384	0.0	-0.6	13.3
CCOc1ccccc1NC(=O)CSc1nnc(-c2ccco2)n1Cc1ccco1	2.5	2.5	21394*	3.6	3.2	-12.0
